According to PubChem BioAssay (NCATS):
Where “and” joins values, the source holds several entries; their conditions need not be identical. Equal values may be shown once. Inconclusive results are not listed. Calls of active or inactive are those of the source. Calls come from the whole dose curve; as a rule, active = well fitted inhibition curve with a large enough effect; inconclusive = small, poorly fitted or top-dose-only effect; inactive = flat fitted curve, though single readings scatter.

Assay: Drug repurposing screens with cells derived from glioblastoma tumor samples (AID 1345199); note: nearly all actives have a fitted effect of over 40% in size
Conditions: GBM patient neurospheres viability, ATP luminescence, 48 h; at 45.9 µM (top of the series); tumour line B
Summary of the method: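 Primary testing used CD133+ neurospheres from four GBM patients, seven concentrations, 48 h exposure and ATP-based viability; confirmation added three slower-growing patient lines.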
% is set by controls: 0 for no effect and ±100 for the full control effect.

SMILES	activity, negative = cell killing
CC1(C)S[C@@H]2[C@H](NC(=O)C(C(=O)O)c3ccsc3)C(=O)N2[C@H]1C(=O)O (stereo partly specified)	5.71% (inactive)
CC1=C(/C=C/C(C)=C/C=C/C(C)=C/C=C/C=C(C)/C=C/C=C(C)/C=C/C2=C(C)CCCC2(C)C)C(C)(C)CCC1	-10.1% (inactive)
Nc1ccn([C@H]2CS[C@@H](CO)O2)c(=O)n1	-4.08% (inactive)
O=C(O)CN(CCN(CC(=O)O)CC(=O)O)CC(=O)O	-9.39% (inactive)
CCOC(C)=O	-6.99% (inactive)
CCCC(=O)O[C@]1(C(=O)COC(C)=O)CC[C@H]2[C@@H]3C[C@H](F)C4=CC(=O)C=C[C@]4(C)[C@@]3(F)[C@@H](O)C[C@@]21C	-13.7% (inactive)
O=S(=O)(O)O	3.03% (inactive)
Cc1c(C)c2c(c(C)c1O)CC[C@@](C)(CCC[C@H](C)CCC[C@H](C)CCCC(C)C)O2	-3.57% (inactive) and 0.952% (inactive)
C[C@]12CCC(=O)C=C1CC[C@@H]1[C@@H]2[C@@H](O)C[C@@]2(C)[C@H]1CC[C@]2(O)C(=O)COP(=O)(O)O	-5.72% (inactive)
Nc1ncnc2c1ncn2[C@@H]1O[C@H](COP(=O)(O)OP(=O)(O)OP(=O)(O)O)[C@@H](O)[C@H]1O	15.4% (inactive)
C[C@@H]1[C@H](O)[C@@H](C)/C=C/C=C\C=C\C=C\C=C\C=C\C=C\[C@H](O[C@@H]2O[C@H](C)[C@@H](O)[C@H](N)[C@@H]2O)C[C@@H]2O[C@](O)(C[C@@H](O)C[C@@H](O)[C@H](O)CC[C@@H](O)C[C@@H](O)CC(=O)O[C@H]1C)C[C@H](O)[C@H]2C(=O)O (stereo in doubt)	-6.2% (inactive)
CCCCCCCC(=O)O	-7.1% (inactive)
CC1=CCC(C(C)(C)O)CC1 (stereo unspecified)	-2.21% (inactive)
CC(O)CO (stereo unspecified)	0.179% (inactive)
CC1(C)S[C@@H]2[C@H](NC(=O)Cc3ccccc3)C(=O)N2[C@H]1C(=O)O	-9.27% (inactive)
CC(=O)OCC(=O)[C@@]1(O)CC[C@H]2[C@@H]3C[C@H](C)C4=CC(=O)C=C[C@]4(C)[C@H]3[C@@H](O)C[C@@]21C	-16.5% (inactive)
IC(I)I	-9.98% (inactive)
CC(NNC(=O)c1ccccc1)c1ccccc1 (stereo unspecified)	-15.6% (inactive)
C/C1=C2N=C(/C=C3N=C(/C(C)=C4\[N-][C@@](C)([C@@H]5N=C1[C@](C)(CCC(=O)NCC(C)OP(=O)(O)O[C@H]1[C@@H](O)[C@@H](n6cnc7cc(C)c(C)cc76)O[C@@H]1CO)[C@H]5CC(N)=O)[C@@](C)(CC(N)=O)[C@@H]4CCC(N)=O)[C@@](C)(CC(N)=O)[C@@H]\3CCC(N)=O)C(C)(C)[C@@H]/2CCC(N)=O.CC(=O)O.[Co] (stereo partly specified)	-15.2% (inactive)
COC(=O)C1=C(C#N)NC(C)=C(C(=O)OC(C)C)C1c1cccc([N+](=O)[O-])c1 (stereo unspecified)	-5.18% (inactive)
CCCCC(C)(O)C/C=C/[C@H]1[C@H](O)CC(=O)[C@@H]1CCCCCCC(=O)OC (stereo partly specified)	-29.2% (inactive)
OCCO[C@@H]1[C@@H](O)[C@H](O)[C@@H](CO)O[C@@H]1O	-12.3% (inactive)
COC(=O)[C@H]1[C@H]2C[C@@H]3c4[nH]c5ccccc5c4CCN3C[C@H]2C[C@@H](OC(=O)c2cc(OC)c(OC)c(OC)c2)[C@@H]1OC	-12.2% (inactive)
O=C(O)CCC(=O)C(=O)O	-7.95% (inactive)
COc1ccc(C[C@@H](C)NC[C@H](O)c2ccc(O)c(NC=O)c2)cc1	-17.2% (inactive)
CN1C(=O)CN2CCc3ccccc3C2c2cc(Cl)ccc21 (stereo unspecified)	-19.8% (inactive)

Same assay, conditions: GBM patient neurospheres viability, ATP luminescence, 48 h; at 45.9 µM (top of the series); tumour line D

SMILES	activity, negative = cell killing
CC1(C)S[C@@H]2[C@H](NC(=O)C(C(=O)O)c3ccsc3)C(=O)N2[C@H]1C(=O)O (stereo partly specified)	-0.709% (inactive)
CC1=C(/C=C/C(C)=C/C=C/C(C)=C/C=C/C=C(C)/C=C/C=C(C)/C=C/C2=C(C)CCCC2(C)C)C(C)(C)CCC1	-14.5% (inactive)
Nc1ccn([C@H]2CS[C@@H](CO)O2)c(=O)n1	8.01% (inactive)
O=C(O)CN(CCN(CC(=O)O)CC(=O)O)CC(=O)O	-15% (inactive)
CCOC(C)=O	-8.33% (inactive)
CCCC(=O)O[C@]1(C(=O)COC(C)=O)CC[C@H]2[C@@H]3C[C@H](F)C4=CC(=O)C=C[C@]4(C)[C@@]3(F)[C@@H](O)C[C@@]21C	-22.5% (inactive)
O=S(=O)(O)O	-20.1% (inactive)
Cc1c(C)c2c(c(C)c1O)CC[C@@](C)(CCC[C@H](C)CCC[C@H](C)CCCC(C)C)O2	-15.8% (inactive) and 5.62% (inactive)
C[C@]12CCC(=O)C=C1CC[C@@H]1[C@@H]2[C@@H](O)C[C@@]2(C)[C@H]1CC[C@]2(O)C(=O)COP(=O)(O)O	-20.1% (inactive)
Nc1ncnc2c1ncn2[C@@H]1O[C@H](COP(=O)(O)OP(=O)(O)OP(=O)(O)O)[C@@H](O)[C@H]1O	-9.21% (inactive)
C[C@@H]1[C@H](O)[C@@H](C)/C=C/C=C\C=C\C=C\C=C\C=C\C=C\[C@H](O[C@@H]2O[C@H](C)[C@@H](O)[C@H](N)[C@@H]2O)C[C@@H]2O[C@](O)(C[C@@H](O)C[C@@H](O)[C@H](O)CC[C@@H](O)C[C@@H](O)CC(=O)O[C@H]1C)C[C@H](O)[C@H]2C(=O)O (stereo in doubt)	-9.92% (inactive)
CCCCCCCC(=O)O	-17.5% (inactive)
CC1=CCC(C(C)(C)O)CC1 (stereo unspecified)	-4.36% (inactive)
CC(O)CO (stereo unspecified)	10.5% (inactive)
CC1(C)S[C@@H]2[C@H](NC(=O)Cc3ccccc3)C(=O)N2[C@H]1C(=O)O	-18.5% (inactive)
CC(=O)OCC(=O)[C@@]1(O)CC[C@H]2[C@@H]3C[C@H](C)C4=CC(=O)C=C[C@]4(C)[C@H]3[C@@H](O)C[C@@]21C	-18.9% (inactive)
IC(I)I	-13.1% (inactive)
CC(NNC(=O)c1ccccc1)c1ccccc1 (stereo unspecified)	-19.2% (inactive)
C/C1=C2N=C(/C=C3N=C(/C(C)=C4\[N-][C@@](C)([C@@H]5N=C1[C@](C)(CCC(=O)NCC(C)OP(=O)(O)O[C@H]1[C@@H](O)[C@@H](n6cnc7cc(C)c(C)cc76)O[C@@H]1CO)[C@H]5CC(N)=O)[C@@](C)(CC(N)=O)[C@@H]4CCC(N)=O)[C@@](C)(CC(N)=O)[C@@H]\3CCC(N)=O)C(C)(C)[C@@H]/2CCC(N)=O.CC(=O)O.[Co] (stereo partly specified)	-26.7% (inactive)
COC(=O)C1=C(C#N)NC(C)=C(C(=O)OC(C)C)C1c1cccc([N+](=O)[O-])c1 (stereo unspecified)	-25.1% (inactive)
CCCCC(C)(O)C/C=C/[C@H]1[C@H](O)CC(=O)[C@@H]1CCCCCCC(=O)OC (stereo partly specified)	-0.625% (inactive)
OCCO[C@@H]1[C@@H](O)[C@H](O)[C@@H](CO)O[C@@H]1O	-11.5% (inactive)
O=C(O)CCC(=O)C(=O)O	2.23% (inactive)
COc1ccc(C[C@@H](C)NC[C@H](O)c2ccc(O)c(NC=O)c2)cc1	5.61% (inactive)
CN1C(=O)CN2CCc3ccccc3C2c2cc(Cl)ccc21 (stereo unspecified)	-13.4% (inactive)
